Data taken from PubChem BioAssay AID745 (Emory University Molecular Libraries Screening Center, 2007).
The campaign covered roughly 33,000 compounds. About 40 (0.1%) were called active. The full list was thinned out, with actives kept by preference. Unmarked numbers belong to inactive results. Rule as the data show it: active = z-score below about -3; inactive = the rest.

Experiment: inhibitors of measles virus growth in cells, primary screen, measles RdRp inhibitor project, cell-based, single point, HTS (AID 745)
Settings: infected Vero cells, GFP fluorescence, 64 h; active compounds read low
With `COc1nc(SC)nnc1C` the z-score was -5.82 (active). `CC1=C(C(=O)N2CCOCC2)C(c2cccc(Cl)c2)C2=C(CCCC2=O)N1` (configuration not stated) gave a z-score of 0.7. With `Cc1nn(C)c(C)c1S(=O)(=O)Nc1ccc(C(C)C)cc1` the z-score was -0.07. `CCOC(=O)Cc1nnc(NC(=O)c2ccc([N+](=O)[O-])cc2)s1` gave a z-score of -0.27. In the case of `COC(=O)c1c(NC(=O)c2ccc(S(=O)(=O)N3CC(C)CC(C)C3)cc2)sc2c1CC(C)(C)NC2(C)C` (configuration not stated), the z-score is reported as -0.34. With `CCN1CCN(c2cc(C)c3cc(NC(=O)CCC4CCCC4)ccc3n2)CC1` the z-score was -0.38. `Cc1cccc(NC(=O)c2ccc(F)c(S(=O)(=O)N3CC(C)CC(C)C3)c2)c1` (configuration not stated) gave a z-score of -0.97. `COc1cc(NS(=O)(=O)c2ccc(NC(=O)CN3C(=O)c4ccccc4C3=O)cc2)ncn1` showed a z-score of -0.53. In the case of `O=C1C2C3c4ccccc4C(C(=O)O)(c4ccccc43)C2C(=O)N1c1ccccc1Cl` (configuration not stated), the z-score is reported as -0.65. Work on `O=S1(=O)N=C(N2CCCCC2)c2ccccc21` yielded a z-score of 2.63. For `CC(=O)NC1=NN(C(C)=O)C(c2ccc3c(c2)OCO3)S1` (configuration not stated), the z-score was -0.09. In the case of `C=CCN1C(=O)c2ccccc2Sc2ccc(C(=O)NCCOC)cc21`, the z-score is reported as 1.28. Work on `COc1ccc(-c2cc(C(=O)Nc3sc4c(c3C(N)=O)CCCC4)no2)cc1` yielded a z-score of 0.31. For `O=C(Nc1c(C(=O)N2CCC(Cc3ccccc3)CC2)cnn1-c1ccccc1)c1ccc(Br)cc1`, the z-score was 0.43. With `COc1ccccc1-c1nc2nc(C)cc(=O)n2[nH]1` the z-score was -0.19. With `CC(C)c1ccc(NC(=O)c2ccc(NC3CCCC(C)C3C)c([N+](=O)[O-])c2)cc1` (configuration not stated) the z-score was -0.26. Work on `COC(=O)c1ccccc1Oc1c(F)c(F)nc(NCCO)c1F` yielded a z-score of -0.51. Work on `O=C(N1CCCc2ccccc21)C12CC3CC(CC(C3)C1)C2` yielded a z-score of -0.74. In the case of `CCOc1ccccc1N(C)C(=O)C1c2cc(OC)c(OC)cc2C(=O)N(C)C1c1cccnc1` (configuration not stated), the z-score is reported as 1.17. With `COc1ccc2nc(SCc3ccc(Cl)cc3)[nH]c2c1` the z-score was 0.1. For `Cc1cccc(NC(=O)c2c(NC(=O)c3ccncc3)sc3c2CCC(C(C)(C)C)C3)c1` (configuration not stated), the z-score was -0.43. `CC1CC(C)(C)NC(=S)N1CCC(=O)Nc1ccc(OC(F)(F)F)cc1` (configuration not stated) showed a z-score of -0.78. For `O=C1C2C3c4ccccc4C(Br)(c4ccccc43)C2C(=O)N1c1ccc([N+](=O)[O-])cc1` (configuration not stated), the z-score was -0.34. `O=C(NCc1ccc(F)cc1)c1ccc2c(=O)n(C3CCCC3)c(=S)[nH]c2c1` showed a z-score of -0.53. Molecule `CC(C)CC(=O)N1CCN(Cc2ccccc2Br)CC1` has a z-score of 0.09. `C=CCOc1ccc(NC(=O)C(=O)NC(C)c2ccccc2)cc1` (configuration not stated) gave a z-score of 0.77. With `CCOC(=O)c1sc(NC(=O)COc2ccc(C(C)C)c(C)c2)nc1C` the z-score was -0.5. `CCOC(=O)c1c(C)oc2ccc(N(C(=O)c3ccccc3Cl)S(=O)(=O)c3cccc([N+](=O)[O-])c3)cc12` showed a z-score of -0.28. `Cc1cc(C(=O)NCCCN=C2NS(=O)(=O)c3ccccc32)c2ccccc2n1` showed a z-score of 1.11. `COc1ccc(NC(=O)CN2C(=O)C3C4CCC(C4)C3C2=O)cc1` (configuration not stated) showed a z-score of 0.52. `Cc1c(C(=O)Nc2cccc(Cl)c2)oc2ccc(S(=O)(=O)N3CCOCC3)cc12` showed a z-score of -0.46. `Cc1ccc2nc(-c3ccccc3)c(Nc3ccccc3C)n2c1` showed a z-score of -1.03. For `CCn1c(SCC(=O)Nc2ccc(F)cc2)nc2c(c1=O)SC(C)C2` (configuration not stated), the z-score was -0.54. In the case of `Cc1cccc(N2CCN(C(=O)c3ccc4nc5ccc(Cl)cc5c(=O)n4c3)CC2C)c1` (configuration not stated), the z-score is reported as 0.3. Work on `O=S(=O)(c1ccccc1)N1CCN(C2CC3CCC2C3)CC1` (configuration not stated) yielded a z-score of -0.28. With `O=C1NC(c2ccccc2)Oc2ccccc21` (configuration not stated) the z-score was -0.5. For `CCOc1ccc(Nc2cc(C(=O)NCCN3CCCC3)c3ccccc3n2)cc1`, the z-score was -0.89. `O=C1CCCc2oc3c(cc(NS(=O)(=O)c4ccc(Cl)cc4)c4ccccc43)c21` gave a z-score of -0.4. For `CC(C)CC(=O)N1CCN(Cc2cccc(Cl)c2)CC1`, the z-score was -4 (active). With `O=C(NCc1ccccc1)c1ccc2c(=O)n(-c3ccccc3)c(=S)[nH]c2c1` the z-score was 0.39. With `O=c1oc2ccc3ccccc3c2cc1-c1nc(-c2ccccc2)cs1` the z-score was 0.88. `CCC(C)NC(=O)C1(C)CCC(=O)N1CCN1CCCCCC1` (configuration not stated) gave a z-score of -0.27. In the case of `CCCc1n(CC(O)COc2cccc(Cl)c2)c2ccccc2[n+]1C` (configuration not stated), the z-score is reported as 0.55. With `Cc1cccc(NC(=O)c2cc3c(=O)n4cccc(C)c4nc3s2)c1` the z-score was -1.13. Molecule `COc1ccc(C2Nc3ccccc3C(=O)N2c2ccc(Cl)cc2)cc1COc1ccccn1` (configuration not stated) has a z-score of 0.19. Molecule `Cc1ccc(NCc2ccccc2CO)cc1` has a z-score of -0.53. Molecule `COc1ccc(NC(=O)Cn2c(=O)n(CCc3ccccc3)c(=O)c3c(C)c(C)sc32)cc1` has a z-score of 2.83. In the case of `Cc1ccc2nsnc2c1S(=O)(=O)Nc1ccc(Br)cc1`, the z-score is reported as -1.76. Molecule `CC(=O)N1CCc2cc(S(=O)(=O)CCC(=O)Nc3ccc(C(F)(F)F)cc3)ccc21` has a z-score of -0.69. For `CCCCNC(=O)c1cnn2c(C)c(Cc3ccccc3)c(C)nc12`, the z-score was -0.18. With `Cc1ccc(C(=O)Nc2ccc(Br)cn2)cc1C` the z-score was -0.15. With `O=C(CN1CCN(Cc2cccc(Cl)c2)C1=O)NC1CCCCCCC1` the z-score was 0.45. Work on `O=C(NCc1ccccc1)c1ccc(CSCc2ccccc2Cl)o1` yielded a z-score of -0.18. `C=CCn1c(SCCCC)nc2sc3c(c2c1=O)CCC3` gave a z-score of 1.46. With `COC(=O)c1ccc(Sc2ccc(C)cc2)c([N+](=O)[O-])c1` the z-score was 0.34. With `Cc1ccccc1NCc1cccc([N+](=O)[O-])c1` the z-score was 0.03. With `COc1ccc(OC)c(C2Nc3cccc4cccc(c34)N2)c1` the z-score was -0.45. Work on `CCC(C(=O)NCCC(C)C)N1C(=O)CSc2ccc(C(C)(C)C)cc21` (configuration not stated) yielded a z-score of 0.55. `CCOC(=O)c1c(C)nc2c(C#N)c(C)n(-c3ccccc3)c2c1-c1ccc(Br)cc1` gave a z-score of 3.74. `COc1cccc(OC)c1C(=O)Oc1cccc2ccc(C)nc12` gave a z-score of -0.39. With `CCOC(=O)c1c(O)cc2ccccc2c1O` the z-score was 0.14. For `COc1ccc2c(c1)c(C(=O)CNc1nc(C)c(C)s1)c(C)n2C`, the z-score was -1. `CCOc1sc2nc(C)n(CC(=O)Nc3ccc(N(C)C)cc3)c(=O)c2c1C` gave a z-score of -1.08. In the case of `COc1ccc(C2C(C(=O)Nc3ccccc3F)=C(C)NC3=C2C(=O)CCC3)cc1OC` (configuration not stated), the z-score is reported as 0.03. `COc1ccc(C2/C(=C(\O)c3ccccc3)C(=O)C(=O)N2CO)cc1` (configuration not stated) showed a z-score of -0.38. `Cc1ccc(S(=O)(=O)n2nc(OC(=O)c3ccc(F)cc3)cc2N)cc1` showed a z-score of -1.65. For `CC1=C(C(=O)OCC(C)C)C(c2ccc(OCc3ccccc3)cc2)N2C(=O)CCSC2=N1` (configuration not stated), the z-score was -0.14. `CCOC(=O)C1CCN(c2nc(-c3cccc(C)c3)nc3ccccc23)CC1` gave a z-score of -0.19. Molecule `Cc1ccccc1CSC1=NCCN1C(=O)C12CC3CC(CC(C3)C1)C2` has a z-score of -0.58. In the case of `Cc1cc(Cl)ccc1OC1C(=O)N(c2cccc([N+](=O)[O-])c2)C1c1ccccc1Cl` (configuration not stated), the z-score is reported as -0.08. Molecule `O=C(CSc1nc2c([nH]c3ccccc32)c(=O)n1-c1cccc(Cl)c1)Nc1nccs1` has a z-score of -1.08. `CC(=O)N1CCc2cc(Br)cc(S(=O)(=O)NCCCN3CCCCCC3)c21` gave a z-score of 0.64. With `COc1ccccc1-n1c(C)nc2cc(C(=O)NCc3cccnc3)ccc21` the z-score was 1.95. Work on `S=c1[nH]c(-c2ccc(Cl)cc2)cn1-c1cccc(Cl)c1` yielded a z-score of -0.55. Molecule `O=C1CCCN1CCCn1c(=S)[nH]c2ccccc2c1=O` has a z-score of -0.96. For `Cc1cccc(NC(N)=Nc2nc(CSc3ccc(Cl)cc3)cc(=O)[nH]2)c1`, the z-score was 0.03. Work on `CCCn1c(C(C)NC(=O)C(C)(C)C)nc2ccccc21` (configuration not stated) yielded a z-score of -0.58. `COc1cc(C2NC(=O)N(C)C(C)=C2C(=O)OCCc2ccccc2)cc(Br)c1O` (configuration not stated) showed a z-score of -0.63. For `CC(=O)c1cccc(N2C(=O)c3ccc(C(=O)OCC(=O)c4cccc([N+](=O)[O-])c4)cc3C2=O)c1`, the z-score was -0.12. Molecule `CCCCc1ccc(C(=O)Nc2ccc3nc(N4CCN(C)CC4)cc(C)c3c2)cc1` has a z-score of -0.21. With `Cc1cccc(C(=O)Nc2ccc(-c3nc4cc(C(C)(C)C)ccc4o3)cc2)c1` the z-score was -0.77. Molecule `Cn1ncc([N+](=O)[O-])c1C#N` has a z-score of -0.09. With `CCOP(=O)(Cc1cc(C(C)(C)C)c(O)c(C(C)(C)C)c1)OCC` the z-score was -1.02. Work on `Nc1nc2ccccc2n1CCOc1ccc([N+](=O)[O-])cc1` yielded a z-score of -0.25. Work on `O=C(COC(=O)c1ccc(N2C(=O)c3ccccc3C2=O)cc1)c1ccc(Cl)cc1` yielded a z-score of -1.36. Work on `CCN(CC)C(=O)C1c2cc(OC)c(OC)cc2C(=O)N(C)C1c1ccc(SC)cc1` (configuration not stated) yielded a z-score of 0.35. For `CC1CCC(NS(=O)(=O)c2ccc3c(c2)oc(=O)n3C)CC1` (configuration not stated), the z-score was -0.87. `NS(=O)(=O)c1ccc(CCNC(=O)c2ccc3c(=O)n(Cc4ccco4)c(=S)[nH]c3c2)cc1` showed a z-score of 0.48. In the case of `Cc1ccc(S(=O)(=O)C2(C(=O)N(C)Cc3ccccc3)CC2)cc1`, the z-score is reported as 0.74. `COc1ccc(Cl)cc1NC(=O)CSc1nc2cc(OC)c(OC)cc2c2nc(C)nn12` gave a z-score of -0.11. In the case of `COc1cc(C2CC(=O)c3cnc(NC(C)=O)nc3C2)cc(OC)c1OC` (configuration not stated), the z-score is reported as 1.22. In the case of `CCOc1ccc(N=C2NC(=O)C(CC(=O)Nc3ccc(Br)cc3)S2)cc1` (configuration not stated), the z-score is reported as -0.81. Molecule `Cc1cc(C)cc(NC(=O)c2cnn3c(C(F)(F)F)cc(-c4ccco4)nc23)c1` has a z-score of 0.42. With `CCOCCOC(=O)C1=C(C)NC(=O)NC1c1cccc([N+](=O)[O-])c1` (configuration not stated) the z-score was 4.15. `C=CCC1(C#N)C(=S)NC(c2ccccc2)=C(C(=O)OCC)C1c1cccnc1` (configuration not stated) showed a z-score of 1.37. Work on `CCCn1c2ccccc2c2n[nH]c(=S)nc21` yielded a z-score of -0.86. `COc1cc(NC(=O)c2cc(-c3ccc(Cl)cc3)on2)c(OC)cc1Cl` showed a z-score of -0.12. With `O=C(O)c1ccc2c(c1)C(=O)N(c1cccc(Oc3ccc4c(c3)C(=O)N(c3ccccc3)C4=O)c1)C2=O` the z-score was -2.01. `CCCCNC(=O)c1ccc[nH]c1=S` showed a z-score of 0.16. Work on `O=[N+]([O-])c1ccc(N2CCCCCC2)c(S(=O)(=O)N2CCOCC2)c1` yielded a z-score of -0.01. `N#Cc1c(NC(=O)CCCC(=O)O)sc2c1CCCC2` showed a z-score of -0.15. `O=C(O)COc1ccc(-c2cc(C(=O)O)c3cc(Br)ccc3n2)cc1` gave a z-score of 0.41. With `O=C1COc2ccc(Cl)cc2N1` the z-score was 0.06. `CCC(=O)N1CCc2cc(Br)cc(S(=O)(=O)N3CCCC(C(=O)N4CCN(c5cccc(C(F)(F)F)c5)CC4)C3)c21` (configuration not stated) showed a z-score of -0.33. Work on `Cc1ccc(-c2nnn(CC(=O)Nc3ccc(OC(F)(F)F)cc3)n2)cc1` yielded a z-score of 0.34. `CSCCC1(C(=O)O)NC(c2cc(I)ccc2O)C2C(=O)N(Cc3ccccc3)C(=O)C21` (configuration not stated) showed a z-score of -0.74. `Cc1ccccc1NC(=O)CC1Sc2ccccc2NC1=O` (configuration not stated) showed a z-score of -0.07. Work on `O=C(O)CCNC(=O)Cn1cnc2sc3c(c2c1=O)CCCC3` yielded a z-score of 1.62. For `O=C(O)c1ccc(-n2cnnn2)cc1`, the z-score was 1.04. For `COc1ccc(-c2c(C(F)(F)F)oc3cc(O)ccc3c2=O)cc1`, the z-score was 0.21. Molecule `O=[N+]([O-])c1ccc(C=Nc2ccc(-c3nc4ccccc4o3)cc2)s1` has a z-score of -1.32. `CN(Cc1ccccc1)C(=O)Cn1ncc2c(=O)oc3ccccc3c21` showed a z-score of 1.21.
